Among the data in PubChem BioAssay (NCATS) are Potency, outcome and max response values, retold here.

Values without a mark were called inactive. Records with an inconclusive call do not appear. Calls of active or inactive are those of the source. Calls follow the shape of the dose curve; as a rule, active = well fitted curve in the direction sought with a large enough effect; inconclusive = small, poorly fitted or top-dose-only effect, or another doubt; inactive = no such curve, though single readings can be large; an effect the other way counts as inactive or inconclusive.

Experiment [1] deals with Zika virus NS2B-NS3 protease (linked construct). Description: Primary screen NINDS Rhodamine qHTS for Zika virus inhibitors (AID 1347160). Also: nearly all actives have a fitted effect of over 55% in size. Summed up: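 Kinetic fluorescence (Ex 480 nm, Em 540 nm) over 15 min with 1.5 microM Rhodamine110 peptide and 25 nM linked protease.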
Experiment [2] concerns the target Calcium and integrin-binding protein 1 (Homo sapiens) (UniProt Q99828). Description: Primary qHTS for Identification of Calcium Integrin Binding Protein 1 (CIB1) Competitor (AID 1508620).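 Also: GST tagged CIB1 binding a fluorescein labelled alphaIIb integrin peptide tracer; top concentration of the series differs between compounds; % is scaled to controls: 0 for no effect and ±100 for the full control effect.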 In outline: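 CIB1-GST (1 uM final) and compound incubated 15 min at room temperature before adding FITC-alphaIIb peptide tracer (100 nM final). Competition for binding read by fluorescence polarization (ex 480, em 540) after another 15 min at room temperature.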

Experiment [3] in a line: Primary qHTS for inhibitors of nuclear receptor binding SET domain protein 2 (NSD2) in an isogenic RCH-ACV NSD2 p.E1099K mutant (9B) (AID 1645876). Also: nearly all actives have a fitted effect of over 70% in size.
Experiment [4] deals with Glutathione peroxidase 1 (Homo sapiens) (UniProt P07203). Description: Primary qHTS Assay for Inhibitors of Recombinant Selenoprotein Glutathione Peroxidase 1 (GPX1) (AID 1845191). Also: nearly all actives have a fitted effect of over 65% in size. Also: potency is read from the fitted curve at half-maximal effect. In outline: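 10 nM GPX1 + cpd, 30 min RT; start w/ 1 mM GSH, 0.5 mM cumene hydroperoxide, 0.5 mM NADPH, 100 nM GR, 0.01% BSA; buffer 50 mM Tris-HCl pH 7.5, 2 mM EDTA, 150 mM NaCl; Fl 340/450, 0 & 15 min.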

The target of experiment [5] is Phospholipid hydroperoxide glutathione peroxidase GPX4 (Homo sapiens) (UniProt P36969). Description: Primary qHTS Assay for Inhibitors of Recombinant Selenoprotein Glutathione Peroxidase 4 (GPX4) (AID 1845192). Also: % is scaled to controls: 0 for no effect and ±100 for the full control effect; nearly all actives have a fitted effect of over 65% in size. Summed up:
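NADPH consumption, followed by fluorescence at 340/450 nm between 0 and 15 min, reports GPX4 activity via coupled glutathione reductase (100 nM). Enzyme 200 nM was pre-exposed to compound 30 min; 0.5 mM cumene hydroperoxide and 1 mM GSH served as substrates.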

Experiment [6] deals with Luciferin 4-monooxygenase (Photinus pyralis) (UniProt P08659). Nature of the experiment: Primary firefly luciferase (FLuc) qHTS assay for identification of artifact compounds. (AID 1845220). Also: nearly all actives have a fitted effect of over 60% in size. As to conditions: outcome: dose series up to 54.1 µM unless noted. Summed up: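 Compounds sat 15 min at room temperature with 10 uM luciferin and 10 uM ATP (pH 7.6 Tris acetate). Firefly luciferase (10 nM final) was then added, and luminescence was read 5 min later. Data normalized to no-enzyme and DMSO controls were Hill-fitted.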

For experiment [7], the system named is Nanoluciferase (engineered Oplophorus gracilirostris luciferase). Nature of the experiment: Primary Nanoluciferase (NLuc) qHTS assay for identification of artifact compounds. (AID 1845222).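 Also: 0% = DMSO and -100% = no enzyme.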 In outline:
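Luminescence from secreted NLuc (filtered, 1:55-diluted S16 cell medium) read 5 min after Nano-Glo substrate; compounds preincubated 15 min, RT. Hill fits of inhibition normalized to DMSO and no-enzyme.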

The subject of experiment [8] is CRL-7250. Description: Cytotoxic Profiling of Annotated Libraries Using Quantitative High-Throughput Screening (AID 1296008). Also: nearly all actives have a fitted effect of over 60% in size. As to max response: % is scaled to controls: 0 for no effect and ±100 for the full control effect. The note with it: Five cell lines viability, CellTiter-Glo ATP luminescence, 48-72 h; max response: active compounds read low. Summed up: (§1)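 Cytotoxicity was measured as CellTiter-Glo ATP luminescence, read after 10 min at room temperature. Compound treatment of the cells lasted 48 or 72 hr at 37 degrees Celsius in a qHTS format.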

The test system of experiment [9] is HEK293. The experiment is described as above. The note with it: Five cell lines viability, CellTiter-Glo ATP luminescence, 48-72 h; max response: active compounds read low. Summed up:
as §1

Experiment [10] has as its system HaCat. The description is as above. The note with it: Five cell lines viability, CellTiter-Glo ATP luminescence, 48-72 h; max response: active compounds read low. Summed up: as §1
The subject of experiment [11] is NIH3T3. Described as above. As to conditions: Five cell lines viability, CellTiter-Glo ATP luminescence, 48-72 h; max response: active compounds read low. Summed up:
as §1

In experiment [12] the test system is C33A. Description: Primary qHTS to identify gynecologic anti-cancer compounds using libraries of approved drugs and bioactive compounds (AID 1345084). Also: % is scaled to controls: 0 for no effect and ±100 for the full control effect; nearly all actives have a fitted effect of over 55% in size. The note with it: Gynecologic cancer cell panel viability, ATPlite luminescence, 48 h; series mostly up to 57.5 µM. Summed up: (§2)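 Luminescence from the ATPlite ATP-monitoring reagent indicates viable cell number; lower signal means cytotoxicity. Cells received compound 16 h after seeding and were exposed for 48 h across five concentrations.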

Experiment [13] concerns CASKI. Described as above. As to conditions: Gynecologic cancer cell panel viability, ATPlite luminescence, 48 h; series mostly up to 57.5 µM. Summed up: as §2
In experiment [14] the test system is Es-2. Described as above. As to conditions: Gynecologic cancer cell panel viability, ATPlite luminescence, 48 h; series mostly up to 57.5 µM. In outline:
as §2

The test system of experiment [15] is Hek293T. Described as above. The note with it: Gynecologic cancer cell panel viability, ATPlite luminescence, 48 h, control line for the selectivity index; series mostly up to 57.5 µM. In outline:
as §2

Experiment [16] has as its system JEG-3. Described as above. The note with it: Gynecologic cancer cell panel viability, ATPlite luminescence, 48 h; series mostly up to 57.5 µM. In outline: as §2
Experiment [17] relates to OV90. The experiment is described as above. As to conditions: Gynecologic cancer cell panel viability, ATPlite luminescence, 48 h; series mostly up to 57.5 µM. Summed up:
as §2

In experiment [18] the test system is PA-1. The experiment is described as above. The note with it: Gynecologic cancer cell panel viability, ATPlite luminescence, 48 h; series mostly up to 57.5 µM. Summed up: as §2
Experiment [19] relates to Tov-21-G. The description is as above. As to conditions: Gynecologic cancer cell panel viability, ATPlite luminescence, 48 h; series mostly up to 57.5 µM. Summed up:
as §2

The test system of experiment [20] is Tov112D. Described as above. The note with it: Gynecologic cancer cell panel viability, ATPlite luminescence, 48 h; series mostly up to 57.5 µM. Summed up:
as §2

Sequence of Phospholipid hydroperoxide glutathione peroxidase GPX4 (Homo sapiens) (P36969 whole entry, looked up): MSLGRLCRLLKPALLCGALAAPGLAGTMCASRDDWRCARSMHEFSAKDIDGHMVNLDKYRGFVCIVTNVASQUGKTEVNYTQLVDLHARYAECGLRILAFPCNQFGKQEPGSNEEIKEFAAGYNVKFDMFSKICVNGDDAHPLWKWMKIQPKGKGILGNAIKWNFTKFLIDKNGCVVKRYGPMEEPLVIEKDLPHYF
Sequence of Calcium and integrin-binding protein 1 (Homo sapiens) (Q99828 whole entry, looked up): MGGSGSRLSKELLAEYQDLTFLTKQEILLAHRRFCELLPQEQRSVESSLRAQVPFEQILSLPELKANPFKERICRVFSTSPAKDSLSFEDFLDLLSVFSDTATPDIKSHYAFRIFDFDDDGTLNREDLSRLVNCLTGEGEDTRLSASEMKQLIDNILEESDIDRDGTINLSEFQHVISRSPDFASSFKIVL
Sequence of Glutathione peroxidase 1 (Homo sapiens) (P07203 whole entry, looked up): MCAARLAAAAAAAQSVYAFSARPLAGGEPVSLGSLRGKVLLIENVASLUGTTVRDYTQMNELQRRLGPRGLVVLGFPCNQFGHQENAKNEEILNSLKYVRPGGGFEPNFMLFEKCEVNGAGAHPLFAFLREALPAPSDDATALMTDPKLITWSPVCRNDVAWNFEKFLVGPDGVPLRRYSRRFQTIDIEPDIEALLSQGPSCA

`CC(=O)O[C@H]1CN2CCC1CC2`: the Potency result in experiment [1], in [2], in [3], in [4], in experiment [5] and in [7] was “inactive” throughout. In addition, the Potency result in experiment [12], in [13], in experiment [14], in experiment [15], in [16] and in [17] was “inactive” each time. Moreover, the Potency entry in [18], in [19] and in [20] was “inactive” each time. In addition, in experiment [6], the compound was called inactive. Moreover, the max response in experiment [8] was -2.3%; in experiment [9], -3.42%; in [10], 1.98%; in [11] it was 1.29%.

Take `COc1ccc(CN(C(=O)[C@@H](N)Cc2c(C)cc(C(N)=O)cc2C)[C@@H](C)c2ncc(-c3ccccc3)[nH]2)cc1C(=O)O`: the Potency entry in [1], in [2], in experiment [3], in [5], in experiment [7] and in experiment [12] was “inactive” in each case. For the same compound, the Potency entry in experiment [13], in experiment [14], in experiment [15], in experiment [16], in experiment [17] and in experiment [18] was “inactive” throughout. For the same compound, the Potency result in experiment [19] and in experiment [20] was “inactive” in each case. In addition, the compound was classed as inactive in [6]. Also, the max response in experiment [8] was -8.53%; in experiment [9] it was -8.03%; in experiment [10] it was 1.02%; in experiment [11] it was -6.08%.

As to `CC[C@H]1C2CC3[C@@H]4N(C)c5ccccc5[C@]45C[C@@H]([C@H]2[C@H]5O)N3[C@H]1O`, the Potency result in [1], in experiment [3], in experiment [7], in experiment [12], in [13] and in [14] was “inactive” each time. Moreover, the Potency result in experiment [15], in [16], in experiment [17], in experiment [18], in experiment [19] and in experiment [20] was “inactive” in each case. Moreover, the call in experiment [6] and in experiment [10] was inactive. Besides, the max response is 3.45% in experiment [8], 3.06% in [9] and 4.15% in experiment [11].

With `C=C1[C@@]23C(=O)O[C@H](C)[C@]24O[C@@]2(C(=C)[C@]5(C=CC(=O)OC5(C)C)CC[C@]32C)[C@H](O)[C@@]1(C)OC4=O`, the Potency result in experiment [2], in experiment [3], in experiment [4], in experiment [7], in experiment [12] and in experiment [13] was “inactive” each time. Further, the Potency entry in [14], in experiment [15], in experiment [16], in experiment [17], in [18] and in [19] was “inactive” each time. Also, the Potency result in experiment [20] is “inactive”. For the same compound, the call in [6] and in experiment [10] was inactive. In addition, the max response in [8] is -20.6%; in [9] it was -10.4%; in [11] it was 0.197%.

For the compound `C1=C(c2cnc[nH]2)c2ccsc2CC1`, the Potency result in experiment [1], in experiment [2], in experiment [3], in [7], in experiment [12] and in [13] was “inactive” in each case. Also, the Potency entry in experiment [14], in experiment [15], in experiment [16], in experiment [17], in experiment [18] and in experiment [19] was “inactive” each time. For the same compound, in [20], the Potency result was “inactive”. Moreover, the Potency in experiment [4] was 20.2 µM (active). The compound was called inactive in experiment [6] and in [10]. In addition, the max response in experiment [8] was 4.29%; in experiment [9], -1.06%; in [11], -2.31%.

As to `CS[C@]1(CO)C(=O)N2[C@H]3C(=CC=C[C@@H]3O)C[C@@]2(SC)C(=O)N1C`, the Potency result in [2], in experiment [3], in experiment [4], in experiment [5], in [7] and in experiment [12] was “inactive” in each case. The Potency entry in experiment [13], in experiment [14], in experiment [15], in experiment [16], in experiment [17] and in [18] was “inactive” in each case. The Potency entry in [19] and in experiment [20] was “inactive” throughout. The compound was called inactive in experiment [6] and in [8]. Further, the results for the max response in experiment [9], in experiment [10] and in [11] were -12.6%, 0.502% and -3.97%, respectively.
